System: LXRb homodimer (NR concentration 270 nM)
Assay: PBM binding z-score (relative to random genomic background probes); higher = stronger binding; sequences stand for … in GC…GCGATTGACAGCGTAGAATGAAGG
Method in brief: (§1)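 Ligand-free nuclear receptor dimers were applied to custom Agilent 4×180K protein-binding microarrays whose double-stranded probes carried direct-repeat seeds, single-nucleotide variants, half-site ablations and random human genomic background sequences in 34-nt variable regions. Incubation lasted 1 h. Binding z-scores were computed against the random background probes from regression-normalized fluorescence.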

Sequence	PBM binding z-score
AGTCAAAGTTCATCTAGGTAACGTATGATATGCT	1.5
CAAACTAGGTGAAGAGGTCAAAGTCCGCTTCCCG	0.798
CCTATTTGGTCAAGGTCACACACGCTATAGGTAC	1.47
AGAATGAGGTTGTACGTAGATCAGGGAAGAAAGT	0.0497
GTACCAAGGTGAATAGGTCGTTAATGAGTAGGCG	-0.312
CCTAGCAGGCCAATCTGGGTCACACAAGGCTTGA	-0.968
AACTCTAGGTAAAAGTTCAGTGAATCCCGAGGAT	0.00492
TTACCAAGGTGAAGGTCGTTGTTCCCTCTGTAGA	-0.491
CCGACTGGTGCAGAAAGGTTACCATACCATCCGG	-0.9
TCTATTAGTTGATGGGCAACCGACGAGTCCGTTT	0.322
GCTTACGGGTCAAAGGTTATTGCATGAATAGAAT	0.701
TCTTGTAGATCAAAGGTTAAGAACGCCGAAGCCT	0.138
TCAGACAGGTGAAGGTAACTCATGTACGCAGTCG	-0.0252
GCTATTAGTAGAAAGGGCAACCGAATGATTCTCG	-0.195
CCAGACAGGTGAAAGGTAAGTCAGTCTGGTACGC	-0.505
ACTCGGAGGACAAAGGTCAGAGATACGCCAGTGA	0.52
AGAATGAGGTTACCAAAGATCAGGGCAACGCTTG	-0.372
CCGACTGGGGCAAAGGTTAGCATACTCAGTACGA	-1.29
ATCTCTAAGTAAAGATAGTTCAGTGAATGCAAAT	0.588
GCTATTAGTTGAAAGGGCTACCGAATGATTCTCG	-0.468

Sequence	PBM binding z-score
TCTTGTCGATCAATAGAGGTTAAGAAAGTGCGCT	0.134
ATCTCTTGGTAAAAGTTCAGTGAATCCCGAGGAT	1.09
CTAACTAGGTCAAGGACAGTGAATCTCCGCACGC	0.129
AGAATGAGGTTATTAAAATCAGGGAATTGCGGTC	0.192
ACAAGCAGGCCAAGGGTCACTCAAGATTAGTCCG	-0.322
GATACAGGGTCAAGGCCCGAGTACGCGTATTGAT	-0.411
ACTATTAGTTGACTTAGTGCAACCGATACGACGC	0.478
CCGAGTAGGTTATGGGGCAGTCAGGCAACGGTGA	-0.292
CCTACTGGGCCATTCAGAGGCCATTGATCATATG	-0.546
ATCTCTGGGTAAGACTCAGTTCAGTGAAGAACGC	0.684
TCGAGTTGGTCACGGAGGTCACACACGACGGGTA	-0.188
TTACCAAGGTGAACGTCGTTGATCCCTCTGTAGA	-0.681
TCATATAGGTAAAGGTGAAAGTCGAACGATATGA	-0.112
CTACTAAGGTGAACAAGGTCGTTGATTACTATTC	-0.227
ATCTCTAGGCAAAAGTTCAGTGAATCCCGAGGAT	0.319
CAAACTAGGTCAAGGTAAAAGTCGGTTTGTGCCA	0.356
CAAACTAGGTCAGGGTCAAAGTCGGTTTGTGCCA	0.645
ATATGTAGGTTACAACCGGGTCATTCAGGCTATG	0.715
AGTCAATGTTCAGGACGAGGTAACGTAAAGCACG	-0.516
ATATGTAGGTTAAGGGTCATCCAGGTTGGTTCGC	1.61

System: PPARa:RXRa (NR concentration 270 nM, RXRa partner concentration 90 nM)
Assay: as above
Method in brief: as §1

Sequence	PBM binding z-score
AGTCAAAGTTCATCTAGGTAACGTATGATATGCT	4.97
CAAACTAGGTGAAGAGGTCAAAGTCCGCTTCCCG	5.95
CCTATTTGGTCAAGGTCACACACGCTATAGGTAC	4.33
AGAATGAGGTTGTACGTAGATCAGGGAAGAAAGT	0.574
GTACCAAGGTGAATAGGTCGTTAATGAGTAGGCG	2.18
CCTAGCAGGCCAATCTGGGTCACACAAGGCTTGA	3.68
AACTCTAGGTAAAAGTTCAGTGAATCCCGAGGAT	4.2
TTACCAAGGTGAAGGTCGTTGTTCCCTCTGTAGA	2.58
CCGACTGGTGCAGAAAGGTTACCATACCATCCGG	1.73
TCTATTAGTTGATGGGCAACCGACGAGTCCGTTT	-0.00429
GCTTACGGGTCAAAGGTTATTGCATGAATAGAAT	6.84
TCTTGTAGATCAAAGGTTAAGAACGCCGAAGCCT	4.96
TCAGACAGGTGAAGGTAACTCATGTACGCAGTCG	1.26
GCTATTAGTAGAAAGGGCAACCGAATGATTCTCG	1.42
CCAGACAGGTGAAAGGTAAGTCAGTCTGGTACGC	2.87
ACTCGGAGGACAAAGGTCAGAGATACGCCAGTGA	4.69
AGAATGAGGTTACCAAAGATCAGGGCAACGCTTG	3.61
CCGACTGGGGCAAAGGTTAGCATACTCAGTACGA	4.88
ATCTCTAAGTAAAGATAGTTCAGTGAATGCAAAT	0.429
GCTATTAGTTGAAAGGGCTACCGAATGATTCTCG	0.0178

Sequence	PBM binding z-score
TCTTGTCGATCAATAGAGGTTAAGAAAGTGCGCT	1.97
ATCTCTTGGTAAAAGTTCAGTGAATCCCGAGGAT	1.58
CTAACTAGGTCAAGGACAGTGAATCTCCGCACGC	4.99
AGAATGAGGTTATTAAAATCAGGGAATTGCGGTC	2.3
ACAAGCAGGCCAAGGGTCACTCAAGATTAGTCCG	4.58
GATACAGGGTCAAGGCCCGAGTACGCGTATTGAT	5.39
ACTATTAGTTGACTTAGTGCAACCGATACGACGC	-0.0535
CCGAGTAGGTTATGGGGCAGTCAGGCAACGGTGA	1.76
CCTACTGGGCCATTCAGAGGCCATTGATCATATG	0.543
ATCTCTGGGTAAGACTCAGTTCAGTGAAGAACGC	0.1
TCGAGTTGGTCACGGAGGTCACACACGACGGGTA	3.87
TTACCAAGGTGAACGTCGTTGATCCCTCTGTAGA	1.99
TCATATAGGTAAAGGTGAAAGTCGAACGATATGA	3.41
CTACTAAGGTGAACAAGGTCGTTGATTACTATTC	3.07
ATCTCTAGGCAAAAGTTCAGTGAATCCCGAGGAT	2.96
CAAACTAGGTCAAGGTAAAAGTCGGTTTGTGCCA	4.86
CAAACTAGGTCAGGGTCAAAGTCGGTTTGTGCCA	6.05
ATATGTAGGTTACAACCGGGTCATTCAGGCTATG	4.68
AGTCAATGTTCAGGACGAGGTAACGTAAAGCACG	-0.141
ATATGTAGGTTAAGGGTCATCCAGGTTGGTTCGC	6.89
